Data published in PubChem BioAssay (Tox21).
Several values for one entry are separate records, joined by “and”; a condition that tells them apart may be missing. Equal entries are not always repeated. Inconclusive results are not listed. Where a call stands in place of a potency, no number is given. Activity calls are given as the source filed them. Calls come from the whole dose curve; as a rule, active = well fitted cell-killing curve with a large enough effect in the repeat runs; inconclusive = weak or mixed curves, or effect the other way; inactive = flat fitted curve, though single readings scatter. Residues, ends and D or L forms follow the SMILES beside them.

Test: qHTS assay to identify small molecule antagonists of the estrogen receptor alpha (ER-alpha) signaling pathway using the BG1 cell line in the presence of 0.1 nM 17-beta-estradiol - cell viability counter screen (AID 1259241); note: nearly all actives have a fitted effect of over 40% in size
Settings: VM7Luc4E2 (BG1) viability, CellTiter-Fluor protease, 22 h, 0.1 nM estradiol agonist added; series mostly up to 92.4 µM
Text: National Center for Advancing Translational Sciences [NCATS]
NIH Chemical Genomics Center [NCGC]
U.S. Environmental Protection Agency [EPA]
National Institutes of Environmental Health Sciences [NIEHS]
National Toxicology Program [NTP]
U.S. Food and Drug Administration [FDA]
Estrogen receptor (ER), a member of the nuclear hormone receptor plays an important role in development, metabolic homeostasis and reproduction. Two subtypes of ER, ER-alpha and ER-beta, have similar expression patterns with some uniqueness in both types. Endocrine disrupting chemicals (EDCs) and their interactions with steroid hormone receptors like ER causes disruption of normal endocrine function. Therefore, it is important to understand the effect of environmental chemicals in ER signaling pathway. For identifying ER antagonists, VM7Luc4E2 cell line was used to screen against Tox21 compound libraries.
VM7Luc4E2 cell line (provided by Denison MS, University of California) endogenously express full-length ER-alpha and is stably transfected with a plasmid containing four estrogen responsive elements (ERE) upstream of a luciferase reporter gene. The current screening for identification of ER-alpha inhibitors against Tox21 compound libraries used lower concentration (0.1 nM) of 17beta-Estradiol as a stimulator. The cytotoxicity of the Tox21 compound libraries against VM7Luc4E2 cell line was tested by measuring live-cell protease activity using CellTiter-Fluor assay in the same wells.
Tox21 Assay Protocol Summary:
VM7Luc4E2 cells were cultured in phenol red free assay medium containing 10% charcoal stripped FBS for 5 days prior to the assay. The cells were dispensed at 4,000 cells/well in 4 uL of assay medium into white wall/solid-bottom 1536-well plates (Corning Life Sciences, Corning, NY) using a Multidrop Combi (ThermoFisher Scientific, Waltham, MA) dispenser. After the assay plates were incubated at 37C and 5% CO2 for 24 hr, 23 nL of compounds dissolved in DMSO, positive controls or DMSO only was transferred to the assay plates by a Pintool station (Kalypsys, San Diego, CA). The transfer of compounds was followed by the addition of 1 uL of 0.1 nM (final concentration) agonist (17beta-Estradiol)/assay medium using a Flying Reagent Dispenser (FRD, Aurora Discovery, San Diego, CA). The plates were incubated at 37C and 5% CO2 for 22 hr. For cytotoxicity assay, 1 uL of CellTiter-Fluor reagent (Promega Corporation, Madison, WI) was added to each well using the FRD and after 30 min incubation at 37C and 5% CO2, The fluorescence intensity was measured using ViewLux plate reader (PerkinElmer, Shelton, CT).
Potency is the fitted concentration of half-maximal effect.

SMILES	Potency
Cn1c(=O)c2[nH]cnc2n(C)c1=O	inactive
NC(=O)c1cnccn1	inactive
O=S(=O)(O)c1ccc2cc(O)ccc2c1	inactive
O=C(O)c1cc(N=Nc2ccc(S(=O)(=O)Nc3ccccn3)cc2)ccc1O	24.4 µM (active) and 30.6 µM (active)
CNC[C@H](O)c1cccc(O)c1	inactive
O=C1NC(=O)c2ccccc21	inactive
O=c1ccc2ccccc2o1	inactive
CC(=O)OCC(COC(C)=O)OC(C)=O	inactive
O=NO	inactive
OCCc1ccccc1	inactive
COC(=O)[C@H](Cc1ccccc1)NC(=O)[C@@H](N)CC(=O)O (H-Asp-Phe-OMe)	inactive
O=C(O)CCCCCCCC(=O)O	inactive
CC(=O)Nc1nnc(S(N)(=O)=O)s1	inactive
CCCC(CCC)C(=O)O	inactive
CCCN(CCC)S(=O)(=O)c1ccc(C(=O)O)cc1	inactive
O=c1cc[nH]c(=S)[nH]1	inactive
CCCNC(=O)NS(=O)(=O)c1ccc(Cl)cc1	inactive
CCOc1ccc(NC(=O)CC(C)O)cc1 (stereo not given)	inactive
CC(C)[C@@H]1CC[C@@H](C)C[C@H]1O	inactive
Nc1ccn([C@H]2CC[C@@H](CO)O2)c(=O)n1	inactive

SMILES	Potency
Oc1ccc(/C=C/c2cc(O)cc(O)c2)cc1	inactive
NC(N)=O	inactive
O=C(O)CCCCC(=O)O	inactive
COc1c2occc2cc2ccc(=O)oc12	inactive
O=C(O)c1[nH]n(-c2ccc(S(=O)(=O)O)cc2)c(=O)c1N=Nc1ccc(S(=O)(=O)O)cc1	48.7 µM (active) and 28.6 µM (active)
Cc1cc(=O)[nH]c(=S)[nH]1	inactive
CC(O)CN(CCN(CC(C)O)CC(C)O)CC(C)O (stereo not given)	inactive
NNC(=O)c1ccncc1	inactive
O=C(O)CS	inactive
Cc1ccc(O)cc1	inactive
Nc1ccc(S(=O)(=O)c2ccc(N)cc2)cc1	inactive
COc1ccc2[nH]cc(CCNC(C)=O)c2c1	inactive
NS(=O)(=O)c1cc(C(=O)O)c(NCc2ccco2)cc1Cl	inactive
OC(Cn1cncn1)(Cn1cncn1)c1ccc(F)cc1F	inactive
CC1(C)[C@@H]2CC[C@@]1(C)C(=O)C2	inactive
CCCCC(CC)COC(=O)/C=C/c1ccc(OC)cc1 (stereo not given)	inactive
C/C=C/c1ccc(OC)cc1	inactive
O=S(=O)(O)NC1CCCCC1	inactive
O=C(C1CCCCC1)N1CC(=O)N2CCc3ccccc3C2C1 (stereo not given)	inactive
C1N2CN3CN1CN(C2)C3	inactive
